Among all 47,000 compounds or so, about 140 (0.3%) were called active. No stated cut-off is given here; in the data, active means inhibition above about 30%; inactive means the rest. What follows is part of a selection rich in actives, with near analogues and random picks from the rest.
Each compound was assayed against Ubiquitin carboxyl-terminal hydrolase 7 (Homo sapiens) (UniProt Q93009) (assay: blocks human USP7 ubiquitin-rhodamine cleavage (AID 1645854)). Settings: purified USP7, Ub-rhodamine cleavage fluorescence; at 20 µM; active compounds read high.
Sequence of Ubiquitin carboxyl-terminal hydrolase 7 (Homo sapiens) (Q93009 whole entry, looked up): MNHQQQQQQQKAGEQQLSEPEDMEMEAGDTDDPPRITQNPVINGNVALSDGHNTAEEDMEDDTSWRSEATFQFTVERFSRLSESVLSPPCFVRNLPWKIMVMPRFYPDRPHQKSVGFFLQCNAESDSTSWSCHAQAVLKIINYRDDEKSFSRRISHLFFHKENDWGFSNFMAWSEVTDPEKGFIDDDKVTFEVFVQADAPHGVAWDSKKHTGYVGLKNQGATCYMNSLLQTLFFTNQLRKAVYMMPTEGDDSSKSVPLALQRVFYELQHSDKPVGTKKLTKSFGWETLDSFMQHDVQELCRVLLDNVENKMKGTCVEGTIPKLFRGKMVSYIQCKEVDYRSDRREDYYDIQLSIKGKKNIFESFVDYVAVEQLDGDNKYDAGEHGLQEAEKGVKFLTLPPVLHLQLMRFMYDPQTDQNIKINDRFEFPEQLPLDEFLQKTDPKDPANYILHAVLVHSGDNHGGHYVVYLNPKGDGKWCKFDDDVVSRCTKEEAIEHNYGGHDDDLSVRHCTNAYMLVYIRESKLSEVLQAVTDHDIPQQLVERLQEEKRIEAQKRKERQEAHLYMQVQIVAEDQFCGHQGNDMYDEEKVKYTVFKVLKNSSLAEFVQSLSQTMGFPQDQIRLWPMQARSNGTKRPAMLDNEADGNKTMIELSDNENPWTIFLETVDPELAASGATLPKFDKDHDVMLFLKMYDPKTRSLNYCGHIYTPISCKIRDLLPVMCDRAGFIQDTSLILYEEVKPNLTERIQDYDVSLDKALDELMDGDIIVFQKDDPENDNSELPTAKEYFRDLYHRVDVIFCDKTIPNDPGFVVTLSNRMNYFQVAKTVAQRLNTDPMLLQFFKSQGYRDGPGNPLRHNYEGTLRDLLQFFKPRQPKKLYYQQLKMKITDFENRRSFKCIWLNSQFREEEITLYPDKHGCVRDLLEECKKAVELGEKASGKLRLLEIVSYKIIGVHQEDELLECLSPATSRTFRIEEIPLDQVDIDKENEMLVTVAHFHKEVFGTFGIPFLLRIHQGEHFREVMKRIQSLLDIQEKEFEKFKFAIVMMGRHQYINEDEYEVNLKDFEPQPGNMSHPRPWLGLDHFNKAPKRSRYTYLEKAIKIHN

inhibition, inactive:
CCOC(=O)Nc1cc(C)nn1-c1ncnc2c1cnn2-c1ccc(F)cc1 0.0906%
Cc1nccn1-c1cc(N2CCCC2)nc2ccnn12 -3.6%
Cn1c(=O)c2ccc(C3CCN(C(=O)CN4CCCC4)C3)nc2n(C)c1=O (stereo not drawn) -2.1%
Cc1nc2ccccc2c(=O)n1-c1ccc(F)c(NC(=O)c2ccccc2[N+](=O)[O-])c1 3.02%
O=C(NCc1ccc2c(c1)OCO2)C1(c2ccc(Cl)cc2)CCCC1 -12.3%
O=C(NCc1ccc(Cl)cc1)C1CCN(c2nccn3nc(-c4ccccc4)cc23)CC1 -35.4%
Cc1cccc(NC(=O)CCc2nnc3ccc(NCc4ccc5c(c4)OCO5)nn23)n1 -2.6%
COc1cc2c(cc1OC)-c1cc(NCc3ccccc3)nc(=O)n1CC2 -10.1%
CC1(C)CCc2c(cc(OCC(=O)NCC(=O)O)c3c4c(c(=O)oc23)CCC4)O1 8.33%
Cc1cc(O)c2c(C)c(CC(=O)N3CCC[C@H]3C(=O)O)c(=O)oc2c1 0.928%
CC(C)CCNC(=O)C(=O)c1cn(CC(=O)N2CCCC2)c2ccccc12 -9.94%
Cc1cc(CN2CCN(S(C)(=O)=O)CC(C(=O)N(C)C)C2)no1 (stereo not drawn) 0.0126%
COc1cc(C(=O)Nc2ccc(-c3nc4cnccc4o3)cc2)cc(OC)c1OC 5%
NC(=O)c1c(NC(=O)c2ccccc2Oc2ccccc2)sc2c1CCN(Cc1ccccc1)C2 -143%
CC(C)(C)c1cc(-c2ccccc2)nc(-c2ccccc2)c1 1.78%
CCOc1ccccc1C1C2=C(CC(C)(C)CC2=O)Nc2ccccc2N1C(=O)c1ccccc1 (stereo not drawn) -4.8%
Cc1ccccc1NC(=O)N1CCC(CC(=O)N2CCCCC2)CC1 5.39%
CC1(C2CCN(C(=O)NC3CCCCC3)CC2)NC(=O)NC1=O (stereo not drawn) 2.45%
CN(Cc1ccccc1)Cc1cn[nH]c1-c1ccc(Cl)cc1 -24%
Cc1csc(C2(NC(=O)Cc3cc(C)on3)CCCC2)n1 -8.11%
CC(C)CN1[C@H]2CCN(C(=O)c3cccn3C)CC[C@@H]2Oc2ccccc2S1(=O)=O -3.56%
COc1ccccc1NC(=O)CSc1nc2ccccc2n1S(=O)(=O)c1ccc(Br)cc1 -6.03%
Cc1nc(CN2CCn3c(CNC(=O)C4CC4)cnc3C2C)cs1 (stereo not drawn) -127%
CN1C(=O)C2CCCCN2c2ccc(C(=O)NC3CCCC3)cc21 (stereo not drawn) -1.37%
O=C1CCC2C(c3ccc4c(c3)OCO4)CC1N2Cc1ccccc1 (stereo not drawn) -3.81%
CCCN(C(=O)c1cccc2c1SCCC2=O)c1ccc(F)cc1 -4.01%
O=C1CC(CNS(=O)(=O)c2cccc(Cl)c2)CN1c1ccccc1 (stereo not drawn) -3.38%
CSc1ncnc2c1sc1nc(-c3ccccc3)c3c(c12)CC(C)(C)OC3 4.67%
CC1CCc2nc3ccccc3c(C(=O)OCC(=O)Nc3ccc4ccccc4c3)c2C1 (stereo not drawn) -6.5%
COC(=O)c1c(C)[nH]c(C(=O)C(C)OC(=O)c2cccc(F)c2)c1C (stereo not drawn) -2.46%
C=C1Nc2ccccc2C(=O)N1c1cccc(NC(=O)c2ccc(F)cc2)c1 1.49%
Cn1cncc1-c1cncc(CC2CCCN(S(C)(=O)=O)C2)n1 (stereo not drawn) 0.0473%
O=C(CC1(O)C(=O)N(CCc2ccccc2)c2ccc(Cl)cc21)c1ccc2c(c1)OCCO2 (stereo not drawn) 5.91%
CCN1CCN(Cc2nc3nc(C)cc(N4CCCC4)n3n2)CC1 0.109%
O=S(=O)(c1cc(-c2noc(C3CC3)n2)cs1)N1CCc2ccccc21 7.51%
CN(C)CCNC(=O)c1ccc2c(c1)nc1n2CCN(C2CCCCC2)C1=O -3.11%
CC(C)CCN1C[C@H]2CCN(C(=O)c3cnccn3)CC[C@H]2S1(=O)=O -4.49%
Cc1nc(Nc2ccccn2)cc(C2CCCN2C(=O)c2cccnc2)n1 (stereo not drawn) -7.09%
COc1cc(C(=O)N[C@@H]2C(=O)Nc3c(c(C)nn3C)[C@H]2c2cccc(Cl)c2)cc(OC)c1OC -9.37%
CCCCCCSc1ncnc2c1sc1nc(-c3ccccc3)c3c(c12)CC(C)(C)OC3 1.19%
O=C1CCCC2=C1C(c1ccc(O)cc1)n1ncc(C(=O)Nc3ccccc3)c1N2 (stereo not drawn) 1.67%
Cc1cc(C)n2nc(C(=O)N3CCCC(Cc4[nH]ncc4C)C3)cc2n1 (stereo not drawn) -0.00929%
Cc1csc2nc(COc3ccccc3NC(=O)c3ccccc3)cc(=O)n12 -2.52%
CC(/C=C/C(=O)NO)=C\C(C)C(=O)c1ccc(N(C)C)cc1 (stereo not drawn) -1.05%
COc1ccc(C2CC(=O)n3nc(-c4cccc(C)c4)nc3S2)cc1 (stereo not drawn) 0.741%
Cc1cnc(C2COCCN2C(=O)c2c(C(C)C)noc2C)[nH]1 (stereo not drawn) 4.99%
COc1c2c(cc3c1C(c1nnnn1-c1ccc(C)cc1C)N(C)CC3)OCO2 (stereo not drawn) 10.7%
CC(=O)N1CCCn2c(nc(CNC(=O)c3cnn(C)c3)cc2=O)C1 6.8%
Cc1ccc(NC(=O)N2CCN3CCCCC3C2)c(C)c1 (stereo not drawn) -0.822%
O=C(CCc1nc(-c2cccnc2)no1)Nc1cc(Cl)ccc1O -16.2%
O=C(C1CCC1)N1CCCC(c2nc(N3CCOCC3)ncc2-c2cccnc2)C1 (stereo not drawn) 1.73%
COc1cccc(-n2nnc(-c3nnc(-c4ccccc4)o3)c2C)c1 -29.9%
O=C(Nc1ccc(F)cc1F)c1csc2c1CCCCC2 3.29%
Cc1nn(CC(=O)c2cc(C)n(-c3ccc4c(c3)OCO4)c2C)c(C)c1[N+](=O)[O-] -2.39%
CC1CCc2c(sc3[nH]c(=O)c(C(=O)Nc4ccc(C(N)=O)cc4)c(O)c23)C1 (stereo not drawn) 2.02%
Cc1c(S(=O)(=O)Nc2ccccc2F)cc(C(=O)N2CCCCC2)n1C 5.73%
CCc1ccc(-n2nnc(C(=O)Nc3nnc(CC)s3)c2C)cc1 0.00527%
O=C(Nc1cc(C(F)(F)F)ccc1-n1cnc2ccccc21)c1ccc(S(=O)(=O)N2CCCCC2)cc1 12.8%
O=C(Nc1nc2ccc(S(=O)(=O)N3CCOCC3)cc2s1)c1cc2ccccc2oc1=O 0.00877%
O=S(=O)(Cc1noc(-c2ccc(OC(F)(F)F)cc2)n1)c1ccc(F)cc1 -2.05%
Cc1ccccc1Nc1nccc(C2CCCN(C(=O)C3(c4ccccc4)CC3)C2)n1 (stereo not drawn) -0.199%
CCS(=O)(=O)c1cccc(C(=O)Nc2c(C(N)=O)oc3ccccc23)c1 1.8%
NC(=O)c1ccccc1NC(=O)C1CN(c2nc3c(F)cccc3s2)C1 -0.695%
O=C(CCc1ccccc1)N1C[C@@H]2OCC(=O)N(C3CCOCC3)[C@H]2C1 10.2%
COc1cccc(CN2CCCC2c2noc(C3CC3)n2)c1 (stereo not drawn) 0.378%
CC(C)Cc1cc(-c2nn3c(-c4ccccc4Cl)nnc3s2)n[nH]1 7.86%
CCCn1nccc1C(=O)NC[C@H]1C[C@@]2(C)[C@@H](O)CCCC[C@H]2N1C(C)=O 4.78%
O=C(Nc1ccc(F)cc1)c1ccc(CN2CCOCC2)cc1 3.54%
COc1ccccc1NS(=O)(=O)c1ccc2c(c1)C(=O)N(C)c1ncccc1O2 2.84%
Cc1ccc(NS(=O)(=O)c2cc(-c3[nH]ncc3C(=O)N3CCCC3)oc2C)cc1F -40.8%
COc1ccccc1CN1C[C@@H]2C[C@@H](O)CN2C[C@@H]1Cc1ccccc1 -13%
CNc1nc(C2CCN(C(=O)c3ccc4c(c3)OCCO4)C2)nc2c1CN(C)CC2 (stereo not drawn) -10.6%
Cc1nc2nc(NCc3ccccc3)[nH]n2c(=O)c1CCC(=O)N1CCCCC1C (stereo not drawn) 2.27%
CC(C)Cc1nnc(NC(=O)c2cc(=O)[nH]c3ccccc23)s1 -0.0201%
COc1ccc(-c2nnc(-c3ccccc3)o2)cc1S(=O)(=O)N1CCc2ccccc2C1 8.25%
Cc1nc(C2CCCN2C(=O)c2cccc3ncccc23)ncc1C(=O)N1CCOCC1 (stereo not drawn) 1.41%
Cc1nnc(C(=O)Nc2ccc(C(=O)NCc3ccccc3C)cc2)s1 6.22%
Cc1cccc(C(C)C)c1NC(=O)c1ccc(OCc2ccccc2)cc1 0.214%
Cc1cc2nc(N3CCOCC3)n(CC(=O)Nc3ccccc3F)c(=O)c2n1C -0.476%
CC12CCN(CCC(F)(F)F)CCN1C(=O)N(Cc1ccccn1)C2=O (stereo not drawn) -2.02%
Cn1c(SCc2ccc(Cl)cc2)nnc1-c1ccc2c(c1)OCCO2 -49.5%
CC1=NOC(CNS(=O)(=O)c2cc(C)ccc2C)C1 (stereo not drawn) -0.759%
Cc1cnc(C(=O)N2CC[C@@H]3[C@H]2CCCC(=O)N3Cc2ccccc2C(F)(F)F)cn1 -3.69%
CCc1ccccc1NC(=O)COc1nsnc1N1CCOCC1 -0.647%
CN1C(=O)OC2(CCN(S(=O)(=O)c3ccccc3)CC2)c2ccccc21 4.14%
Cc1ccc(-c2nc(Cn3nnc(C(=O)O)c3C)c(C)o2)cc1 1.5%
CN(Cc1ccccn1)C(=O)c1cc(-c2ccn(C)n2)n2ccccc12 -10.8%
COC(=O)c1ccccc1NC(=O)c1nc(-c2ccccc2)oc1C -0.0638%
